NLRP3 yeast inh = inhibitors of NALP3 inflammasome in yeast | Yeast reconstituted NLRP3/ASC/caspase-1, beta-gal luminescence, 24 h | actives 0.39% (n = 330,000) | AID 2825 | inhibition, % at 10 µM;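 active = inhibition of 50% or more; inactive = inhibition below 50%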;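 also: plate controls were induced DMSO wells for no effect and uninduced yeast grown without galactose for full effect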
SKKanGAS inh = inhibitors of SKKanGAS S. pyogenes growth in kanamycin (SK-promoter or general growth effect) | BacTiter-Glo, 6 h | inhibition, % at 7.5 µM | actives 1.3% (n = 300,000) | AID 1662;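 active = mean replicate score, as percent of positive control median, at least 50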;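 also: strain carries kanamycin resistance gene driven by streptokinase promoter and grows in 40 µg/ml kanamycin; loss of luminescence reflects streptokinase promoter inhibition or plain growth inhibition; 0% = median of DMSO wells and 100% = positive control at its reference dose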
tim23-1 inh = inhibits growth of tim23-1 mutant yeast; S. cerevisiae tim23-1 growth, BacTiter-Glo luminescence, 24 h; inhibition, % at 20 µM; actives 1.3% (n = 330,000);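 active = growth inhibition of the mutant yeast at or above 50%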;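 also: temperature-sensitive mutant grown at 25 °C; plate controls were DMSO-treated mutant yeast for no effect and medium wells lacking yeast for full effect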
tim10-1 inh = growth inhibitors of tim10-1 mutant yeast. inhibition, % at 20 µM. AID 463190. S. cerevisiae tim10-1 ts strain growth, BacTiter-Glo, 24 h. actives 2.2% (n = 330,000);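 active = inhibition of at least 40%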;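 also: mutant grown at 25 °C; 0% = DMSO wells with yeast and 100% = wells holding no yeast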
PfHsp90 set2 = growth inhibition of yeast expressing Plasmodium Hsp90 | S. cerevisiae expressing PfHsp90, BacTiter-Glo ATP, 48 h; yeast lacking PDR1 and PDR3 efflux regulators | inhibition, % at 9.4 µM | actives 0.32% (n = 310,000);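 active = every replicate shows inhibition above about 80%, whatever the replicate mean, limit read from the data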;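 also: 0% = DMSO neutral controls and 100% = 20 µM radicicol positive controls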
TIM10 inh = TIM10 yeast growth inhibition. S. cerevisiae TIM10 strain growth, BacTiter-Glo luminescence, 24 h. inhibition, % at 10 µM. actives 1.4% (n = 330,000). AID 463195;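 active = inhibition of 40% or more at the single tested concentration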;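 also: wild-type TIM10 isogenic control strain grown at permissive 25 °C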
Starred values were filed as active, the others as inactive; x = no result given. Rows were chosen to be rich in hits. Some 4.6% of all compounds tested hit in one or more screens of this group.

SMILES | NLRP3 yeast inh | SKKanGAS inh | tim23-1 inh | tim10-1 inh | PfHsp90 set2 | TIM10 inh
O=C1CC(N(CCc2ccccc2)C(=S)Nc2cc(Cl)ccc2Cl)C(=O)N1c1c(Cl)cccc1Cl (configuration not stated) | 6 | 29 | 15 | 34 | -13 | 10
O=C(NC(=S)N1CCCc2ccccc21)c1ccco1 | 22 | -3 | 7 | 11 | -9 | 21
CCCCCCc1cc2cc(-c3nnc(-c4ccccc4O)o3)c(=O)oc2cc1O | -16 | 98* | 4 | 25 | -16 | 36
COc1ccc(-c2cn[nH]c2-c2ccc(OCc3ccccc3)cc2O)cc1 | 13 | 75* | 44 | -2 | -17 | 33
Cc1nnsc1C(=O)N/N=C/c1ccc2ccccc2c1O | 20 | 56* | -8 | 7 | -9 | -14
CC(C)(C)c1cc(CSC(=S)NC2CCS(=O)(=O)C2)c(Br)c(C(C)(C)C)c1 (configuration not stated) | 33 | 96* | 13 | 11 | 8 | 11
Cc1ccc(-c2nn(-c3ccccc3)cc2/C=C/C(=O)Nc2nccs2)cc1 | 13 | 4 | -2 | 12 | -3 | 14
O=C(c1ccco1)N1CCN(Cc2csc(-c3ccccc3Cl)n2)CC1 | 21 | -2 | 25 | 31 | -9 | 6
Cc1ccc(/C=N/NC(=O)Cc2ccc(Cl)cc2)c(O)c1 | 16 | 101* | 8 | -17 | -6 | 5
CCN(CC)S(=O)(=O)c1cccc(NC(=O)CN2C(=O)NC3(CCOc4ccccc43)C2=O)c1 (configuration not stated) | 10 | x | 8 | 10 | x | -2
COC(=O)c1c(NC(=O)c2ccccc2)sc(C(=O)c2ccccc2)c1C | 2 | 73* | -3 | -4 | -12 | -19
CN1CCN(C2Cc3ccc(F)cc3Sc3cc(F)c(Cl)cc32)CC1 (configuration not stated) | 35 | 97* | 21 | 11 | 17 | 37
COc1ccc(OCC(=O)Nc2ccncc2)cc1 | 3 | -3 | 9 | 5 | -9 | -11
CCOCCCNC1=C(Cl)C(=O)c2ccccc2C1=O | 19 | -5 | 45 | 36 | 107* | 30
COC(=O)C1=C(C)N(Cc2ccccc2)C(=O)/C1=C\c1ccco1 | 28 | -11 | 27 | 15 | -9 | 19
O=C1c2ccccc2NC(c2ccco2)N1O (configuration not stated) | 21 | -8 | 2 | 0 | -16 | 10
COc1ccc(-n2c(=S)[nH]c3cc(C(=O)Nc4ccc(C)c(F)c4)ccc3c2=O)c(OC)c1 | 2 | 76* | 9 | 8 | -28 | 13
O=C(Cc1csc(NC(=O)Nc2ccc(Cl)cc2)n1)NCc1cccnc1 | 8 | 48 | 5 | 2 | 5 | -1
Nc1[nH]n2c(=O)c3c(nc2c1N=Nc1ccccc1)CCCC3 | 17 | 2 | 17 | 19 | -4 | 9
Cc1ccc(CS(=O)(=O)c2ccc(C(=O)N3CCCCC3)cc2[N+](=O)[O-])cc1 | 24 | -2 | 24 | 24 | -31 | 19
CNC(=O)c1[nH]cnc1C(=O)N[C@@H](Cc1ccccc1)C(=O)OC(C)(C)C | 10 | 3 | 13 | 13 | -5 | 10
COc1ccc(-c2sc3ccc(OC)cc3c2C#CCCO)cc1 | -33 | 97* | -12 | 28 | -46 | -9
CN(C)CCCN(C(=O)c1cccs1)c1nc2cc3c(cc2s1)OCO3 | 17 | -4 | 13 | 19 | -6 | 11
Cc1cc(=O)[nH]c(SCC(=O)Nc2ccc(Br)cc2)c1C#N | 6 | 55* | 24 | 7 | 8 | -2
O=C(Nc1cccc(-c2ccc(N3CCOCC3)nn2)c1)c1ccccc1Cl | 23 | 50* | 16 | 4 | x | 2
Clc1ccc(-c2csc(N3CCCCCC3)n2)cc1 | 4 | 54* | 8 | 6 | -4 | 6
O=C(Nc1ccn(Cc2c(F)c(F)cc(F)c2F)n1)c1ccc(COc2ccc(Cl)cc2Cl)o1 | -14 | 50* | 27 | 31 | -3 | 28

Bioassay records as filed in PubChem.
